Values without a mark were called inactive. The source made the active and inactive calls. No stated cut-off is given here; in the data, active means remaining activity below about 50%; inactive means the rest.

Usually remaining activity stands for the signal under treatment as a percentage of the control signal.

Sequence of Phospholipase D2 (Homo sapiens) (O14939 whole entry, looked up): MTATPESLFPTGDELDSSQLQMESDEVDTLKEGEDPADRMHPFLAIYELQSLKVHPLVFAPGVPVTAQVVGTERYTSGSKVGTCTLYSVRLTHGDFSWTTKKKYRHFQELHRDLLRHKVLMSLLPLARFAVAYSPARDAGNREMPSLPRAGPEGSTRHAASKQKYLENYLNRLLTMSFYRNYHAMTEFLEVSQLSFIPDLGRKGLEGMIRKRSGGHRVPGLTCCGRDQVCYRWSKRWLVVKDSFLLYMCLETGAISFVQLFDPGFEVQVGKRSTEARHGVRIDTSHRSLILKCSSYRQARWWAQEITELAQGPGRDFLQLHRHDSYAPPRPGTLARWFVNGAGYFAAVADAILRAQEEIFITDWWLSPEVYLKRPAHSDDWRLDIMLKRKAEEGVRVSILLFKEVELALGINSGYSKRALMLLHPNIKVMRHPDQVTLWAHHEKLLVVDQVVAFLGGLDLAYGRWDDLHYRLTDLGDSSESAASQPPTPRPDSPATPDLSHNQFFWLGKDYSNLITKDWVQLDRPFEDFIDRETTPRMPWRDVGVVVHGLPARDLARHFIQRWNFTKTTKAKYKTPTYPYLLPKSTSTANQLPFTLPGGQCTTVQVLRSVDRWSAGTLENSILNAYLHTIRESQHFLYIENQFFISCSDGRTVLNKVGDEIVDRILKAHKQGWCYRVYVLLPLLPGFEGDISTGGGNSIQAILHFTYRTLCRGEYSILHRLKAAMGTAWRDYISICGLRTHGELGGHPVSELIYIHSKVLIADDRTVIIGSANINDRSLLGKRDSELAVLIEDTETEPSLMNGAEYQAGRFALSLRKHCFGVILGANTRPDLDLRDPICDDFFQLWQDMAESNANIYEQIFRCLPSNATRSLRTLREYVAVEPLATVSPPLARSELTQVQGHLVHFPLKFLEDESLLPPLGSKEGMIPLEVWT
Sequence of Phospholipase D2 (Homo sapiens) (O14939 whole entry, looked up): as above

This assay concerns the target Phospholipase D2 (Homo sapiens) (UniProt O14939). As to the kind of experiment: cellular phospholipase D2 activity inhibition – cell-based, HEK293, single concentration (AID 602143).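 Further: tested at 200 nM.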 The note with it: HEK293 cellular PLD2 activity, percent of control; hits give low values.
Turning to `O=C(NCCN1CCC(n2c(=O)[nH]c3ccccc32)CC1)Nc1cccc(F)c1`, the remaining activity is 87.9%.
Turning to `O=C(NCCN1CCN(c2ccncc2)CC1)c1ccc2ccccc2c1`, the remaining activity is 110%.
The same measure for `O=C(CCc1ccccc1)NCCN1CCC(n2c(=O)[nH]c3ccccc32)CC1`: 80.7%; for `O=c1[nH]c2ccccc2n1C1CCN(CCNS(=O)(=O)c2ccccc2[N+](=O)[O-])CC1`: 108%; for `C[C@@H](CN1CCC(n2c(=O)[nH]c3cc(-c4ccc(F)c(F)c4)ccc32)CC1)NC(=O)[C@H]1C[C@@H]1c1ccccc1`: 80.4%.
To `Cc1ccc(C(=O)NCCN2CCN(c3ccccn3)CC2)cc1` belongs 107%.
The same measure for `C[C@@H](CN1CCC(n2nnc3cc(C(F)(F)F)ccc32)CC1)NC(=O)c1cnc2ccccc2c1`: 86.9%; for `O=C(NCCN1CCC(n2c(=O)[nH]c3cc(Cl)ccc32)CC1)c1ccc(Cl)cc1`: 56.9%.
For the molecule `C[C@@H](CN1CCC(n2c(=O)[nH]c3ccccc32)CC1)NC(=O)c1ccc(F)c(F)c1`, the remaining activity is 75.6%.
The same measure for `C[C@H](CN1CCC2(CC1)CNCc1ccccc12)NC(=O)c1ccc2ccccc2c1`: 110%; for `O=C(NCCN1CCC(n2c(=O)[nH]c3ccccc32)CC1)Nc1cccc(OC(F)(F)F)c1`: 111%; for `O=C(NCCN1CCN(c2ncccn2)CC1)c1ccc2ccccc2c1`: 90.4%.
To `COc1cccc(C(=O)NCCN2CCC(n3c(=O)[nH]c4ccccc43)CC2)n1` belongs 72.5%.
On to `COc1cccc(N2CCN(CCNC(=O)c3ccc4ccccc4c3)CC2)c1`, for which the remaining activity was 77.4%.
The same measure for `O=C(NCCN1CCC2(CCc3ccccc32)CC1)c1cnc2ccccc2c1`: 100%.
To `COc1cccc(N2CCN(CCNC(=O)c3ccc(C(F)(F)F)cc3)CC2)c1` belongs 98.3%.
The same measure for `Cc1ccc(C(=O)NCCN2CCN(c3ncccn3)CC2)cc1`: 85.6%; for `O=C(NCCN1CCC2(CC1)CNCc1ccccc12)c1cnc2ccccc2c1`: 97.1%; for `C[C@@H](CN1CCC(n2c(=O)[nH]c3ccccc32)CC1)NC(=O)CCc1ccc(F)cc1`: 48.9% (active).
`C[C@@H](CN1CCC(n2c(=O)[nH]c3ccc(F)cc32)CC1)NC(=O)c1ccc(F)c(F)c1`: the remaining activity is 52.6%.
As to `O=C(NCCN1CCN(c2ccncc2)CC1)c1cc2ccccc2s1`, the remaining activity was 90.5%.
The same measure for `C[C@H](N)CN1CCC(c2nc3ccccc3n2C)CC1` (tested in a mixture with another compound): 81.2%.
The same measure for `O=C(NCCN1CCC(n2nnc3ccccc32)CC1)c1cnc2ccccc2c1`: 77.7%.
To `O=C(NCCN1CCC2(C=Cc3ccccc32)CC1)c1cnc2ccccc2c1` belongs 92.4%; to `O=C(NCCN1CCC(n2nnc3ccccc32)CC1)c1ccc2ccccc2c1`, 0.808% (active).
Regarding `O=C(NCCN1CCC(n2c(=O)[nH]c3ccccc32)CC1)c1ccc2c(ccc3ccc4ccccc4c32)c1`, the remaining activity is 96.7%.
The same measure for `Nc1ccc(C(=O)NCCN2CCC(n3c(=O)[nH]c4ccccc43)CC2)c(F)c1`: 60.4%; for `NCCN1CCC(n2c(=O)[nH]c3cc(Cl)ccc32)CC1` (tested in a mixture with another compound): 83.1%; for `O=C(NCCN1CCC(n2c(=O)[nH]c3ccccc32)CC1)c1cnccn1`: 139%.
`C[C@@H](CN1CCC(n2c(=O)[nH]c3ccccc32)CC1)NC(=O)c1cc2cc(F)ccc2[nH]1`: the remaining activity was 0.758% (active).
The same measure for `CCCCS(=O)(=O)NCCN1CCC(n2c(=O)[nH]c3ccccc32)CC1`: 78.3%; for `C[C@@H](CN1CCC(n2c(=O)[nH]c3ccccc32)CC1)NC(=O)c1ccc(Cl)c(Cl)c1`: 76.3%.
The same measure for `C[C@@H](CN1CCC(n2c(=O)[nH]c3ccccc32)CC1)NC(=O)COc1ccccc1`: 88.2%; for `CS(=O)(=O)NCCN1CCC(n2c(=O)[nH]c3ccccc32)CC1`: 96.5%.
The same measure for `O=C(Cc1ccc2ccccc2c1)NCCN1CCC(n2c(=O)[nH]c3ccccc32)CC1`: 112%; for `O=C(NCCN1CCC(n2c(=O)[nH]c3ccccc32)CC1)c1cccc2ccc3ccccc3c12`: 65.9%.
Regarding `O=C1c2ccccc2C(=O)N1CCN1CCC(n2c(=O)[nH]c3cc(Cl)ccc32)CC1`, the remaining activity is 90.8%.

The record behind these values is PubChem BioAssay AID602143 (Vanderbilt Specialized Chemistry Center, 2011).
